In all, about 18,000 sequences were measured (“log2 normalized intensity”: median about 0.39, highest 2% from about 6.6 on). What follows is part of a selection rich in the highest values, with near analogues and random picks from the rest.
target: T1, HNF4alpha2 (COS-7 nuclear extract) (Homo sapiens, UniProt P41235 1-474); assay: protein-binding microarray; COS-7 nuclear extract on double-stranded Agilent 4x180k PBM; binding buffer, salt, pH and temperature not given in the material; high values mean tight binding; conditions: chain copies: 2; label: 3' end of strand 1 on the slide; dsDNA, one strand shown
T1 sequence: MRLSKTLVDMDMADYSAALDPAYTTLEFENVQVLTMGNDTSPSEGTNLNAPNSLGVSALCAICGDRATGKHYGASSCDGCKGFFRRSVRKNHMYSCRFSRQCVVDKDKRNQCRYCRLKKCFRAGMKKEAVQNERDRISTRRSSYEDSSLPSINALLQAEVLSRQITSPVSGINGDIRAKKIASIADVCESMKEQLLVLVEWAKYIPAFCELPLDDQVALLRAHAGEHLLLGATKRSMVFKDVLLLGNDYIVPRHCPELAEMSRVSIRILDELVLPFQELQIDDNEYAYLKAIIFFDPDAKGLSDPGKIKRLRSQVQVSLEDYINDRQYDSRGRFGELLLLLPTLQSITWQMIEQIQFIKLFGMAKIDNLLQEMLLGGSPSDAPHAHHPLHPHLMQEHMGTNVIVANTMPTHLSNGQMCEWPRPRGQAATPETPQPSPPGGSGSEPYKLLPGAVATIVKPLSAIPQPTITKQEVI
Method in brief: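 The binding signal is Agilent software's gProcessedSignal after background correction and normalization. Arrays were a custom Agilent SurePrint G3 4x180k design of double-stranded ~60-nt oligonucleotides with ~44,000 test sequences in quadruplicate, probed with nuclear extracts of COS-7 cells transiently expressing a human HNF4α isoform. Scans were made at 2-µm resolution on an Agilent G2565CA scanner.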

Sequence | binding signal [log2 normalized intensity]
CTGGAAATGTTTGTAGGGACTTTGACCCCTGCCTAGGGAGATTAGAGTATCGGTCGA | 9.92
CTCTAACCACTTTGAAATAGTGACCTCTGCGCCTAGGGAGATTAGAGTATCGGTCGA | 4.36
GGGGAAATGACCTTTGTCCAGCTGTGCCGAGCCTAGGGAGATTAGAGTATCGGTCGA | 6.11
TCTGAAGATAAATGCCTTAGCTGTGACCATGCCTAGGGAGATTAGAGTATCGGTCGA | 0.619
GGCTATACAATTCCAGCAAGGATGGGGGCAGCCTAGGGAGATTAGAGTATCGGTCGA | -0.832
CTGGATGACCTTTGTCCTGGCACAACTGGAGCCTAGGGAGATTAGAGTATCGGTCGA | 5.84
TGGCTGGGCCCTGACCTCAAGTGACCTTTGGCCTAGGGAGATTAGAGTATCGGTCGA | 7.17
GGACTTTGGCCTTACTTGGCCTGTTTGCTGGCCTAGGGAGATTAGAGTATCGGTCGA | 5.51
GTTAGATTAGTGTGCAGCTTTGTGTAAAACGCCTAGGGAGATTAGAGTATCGGTCGA | 0.946
AATGACCTTTGTCCAGCTGTGCCGAGCCTGGCCTAGGGAGATTAGAGTATCGGTCGA | 4.02
ATGAGATACCCATTCACATGACCTTTGTCCGCCTAGGGAGATTAGAGTATCGGTCGA | 8.34
GCCATGGACTGCTGACCTTTGAACCCTGAGGCCTAGGGAGATTAGAGTATCGGTCGA | 10.1
CTATGACCTTTCACCTTTTAGCTTGGCATGGCCTAGGGAGATTAGAGTATCGGTCGA | 4.41
TCCAAAATACGACCTTTGGACAGGGTGACGGCCTAGGGAGATTAGAGTATCGGTCGA | 6.8
CAGTACTGAAACATGCCTATGACCGAGGGTGCCTAGGGAGATTAGAGTATCGGTCGA | 0.809
TGCATCAGTGCTGACCTACCTGACCTGGCAGCCTAGGGAGATTAGAGTATCGGTCGA | 1.28
TGTCCCTCCTGACCTTTGGACTTGATAGAGGCCTAGGGAGATTAGAGTATCGGTCGA | 9.11
TTTGCTCACTGTAACCTTTGCCCCCCAAGTGCCTAGGGAGATTAGAGTATCGGTCGA | 8.54
GTGGACTTTGTCCTGTGGGCTGTAAAAATCGCCTAGGGAGATTAGAGTATCGGTCGA | 5.03
AAGATGGGCATTAGGTGGACAGGGGTGTGTGCCTAGGGAGATTAGAGTATCGGTCGA | 1.78
AACACTTACACCTGGGTGCTCCCTCCCCCTGCCTAGGGAGATTAGAGTATCGGTCGA | 4.36
ATGGTGGCCATTCTGATTTGATAAGATGTGGCCTAGGGAGATTAGAGTATCGGTCGA | 0.774
CAAATTGCTGACTTTCTGTGTCTTGGCAGTGCCTAGGGAGATTAGAGTATCGGTCGA | 1.59
ACACCAGGCCCTCGGCATCATGCCCTTTGGGCCTAGGGAGATTAGAGTATCGGTCGA | 3.91
TTACCCTGCAGTGTGACCTTTGCCTTCTTGGCCTAGGGAGATTAGAGTATCGGTCGA | 7.49
GTTGCTTCCACCTATGAGTCTGTAAAGTCAGCCTAGGGAGATTAGAGTATCGGTCGA | 0.468
CCTCCCTCCATGCTGTAGATTGTGGAATGTGCCTAGGGAGATTAGAGTATCGGTCGA | 1.81
TACCAAGGCTCAGAGGTCAAGTCACTGCTCGCCTAGGGAGATTAGAGTATCGGTCGA | 2.57

Sequence | binding signal [log2 normalized intensity]
TCCTAGACCTTTGACCTTTATACCTGTACGGCCTAGGGAGATTAGAGTATCGGTCGA | 5.75
CATGGGCTGTCACCTTTACCCCCACTCTCCGCCTAGGGAGATTAGAGTATCGGTCGA | 4.46
TGATCCATTCTACCCCTGTGGTTGACCTTTGCCTAGGGAGATTAGAGTATCGGTCGA | 7.8
TAATCCCTGAGCCTGGACCTTGGAATGTCAGCCTAGGGAGATTAGAGTATCGGTCGA | 3.33
TTCACCTTTCGCCCTTTGTCCTATGACTCTGCCTAGGGAGATTAGAGTATCGGTCGA | 4.63
ATGTACATGGACTTTGAACCAAGATATGCTGCCTAGGGAGATTAGAGTATCGGTCGA | 6.75
TTTGGAATTCCCTGCAAGGACAAAGGTCATGCCTAGGGAGATTAGAGTATCGGTCGA | 6.87
TTTTAAGGTCTGGCATTCTTTTTGACCTTTGCCTAGGGAGATTAGAGTATCGGTCGA | 7.55
GGTGAGTCTTTGCCCCTGGACTTTGAATTTGCCTAGGGAGATTAGAGTATCGGTCGA | 4.94
GAATGTTGAACCTTTCTTTGTCTTTGCAATGCCTAGGGAGATTAGAGTATCGGTCGA | 2.02
GAACTGAAAGAGACCTTTGACATCACCTAAGCCTAGGGAGATTAGAGTATCGGTCGA | 2.04
TGGAGCATGACCCTTTGCAGGTGGGAGAGGGCCTAGGGAGATTAGAGTATCGGTCGA | 0.139
TCTGGGATGTTGGGAGGAGTGGACTTTGATGCCTAGGGAGATTAGAGTATCGGTCGA | 5.99
AAGGAGCTTGGGAAGACAGATGTGATATTCGCCTAGGGAGATTAGAGTATCGGTCGA | -0.781
ATACGATAATGTCAAACATCTTATATCAACGCCTAGGGAGATTAGAGTATCGGTCGA | 0.675
TCCACAGTCAAGGCCAAAGGTTAAAAATAAGCCTAGGGAGATTAGAGTATCGGTCGA | 3.7
GGTTGCCCTAGTGACTCTAGGAACCTTTCTGCCTAGGGAGATTAGAGTATCGGTCGA | -0.0376
ACCCCACGGACTTAAATTGTGCTGTGTCAGGCCTAGGGAGATTAGAGTATCGGTCGA | 1.49
AAGACAGGGGCTATTTCTGACCTTTGCACCGCCTAGGGAGATTAGAGTATCGGTCGA | 9.65
CGAACCTGTCTCCAGAGGACTTGCGGTGTTGCCTAGGGAGATTAGAGTATCGGTCGA | 0.482
CAATTAGAGCAAAGGTTACTGCAGAGAAGAGCCTAGGGAGATTAGAGTATCGGTCGA | 1.54
TGACTACCAGGTTCTGTACTTTGGAACCTGGCCTAGGGAGATTAGAGTATCGGTCGA | 6.78
GGCCTGATAGATTTTGCATTGCTCACATAGGCCTAGGGAGATTAGAGTATCGGTCGA | -0.988
ATCCCGTGGACTTTGCCTGCCCATCCCGTGGCCTAGGGAGATTAGAGTATCGGTCGA | 3.13
GTGCTTGGACCTGCTCTGTTTTCTTTCGGTGCCTAGGGAGATTAGAGTATCGGTCGA | 1.49
GTGGTCATGTAGGTGTCTCAGGAATGTCCTGCCTAGGGAGATTAGAGTATCGGTCGA | 1.85
AAAGGGACTCATCTCCAAACGAGACTTTGGGCCTAGGGAGATTAGAGTATCGGTCGA | 1.6
